HEK293 cAMP cs: qHTS Assay for Agonists of the Thyroid Stimulating Hormone Receptor: Activators of Intracellular cAMP Concentrations in Parental HEK 293; parental HEK293 CNG cAMP sensor, membrane potential fluorescence; Potency, µM (highest dose often 57.1 µM), usual class: activators; actives 2.5% (n = 73,000); AID 938, 2007; note: nearly all actives have a fitted effect of over 55% in size
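Parental HEK 293 cells stably expressing a modified CNG channel (no TSHR) report cAMP rise as membrane depolarization. Membrane potential dye with 100 uM RO 20-1724 was loaded for 60 min at room temperature, then compound added for 30 min; fluorescence read at 590 nm.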
ERK AVP block: qHTS Assay for Inhibitors of the ERK Signaling Pathway using a Homogeneous Screening Assay; actives 0.99% (n = 72,000); Potency, µM (doses to about 57.5 µM), hits mostly inhibitors; HEK293-V1b, vasopressin-stimulated pERK AlphaScreen; note: nearly all actives have a fitted effect of over 55% in size
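HEK293 cells stably expressing V1b receptor, preincubated 30 min at 37 °C with compound, then stimulated 5 min with 25 nM vasopressin. Phospho-ERK by AlphaScreen SureFire after 5 h RT; normalized to DMSO and vasopressin; AC50 by Hill fit.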
Tau fil binding: qHTS Assay for Tau Filament Binding; Microtubule-associated protein tau (Homo sapiens), P10636; recombinant tau filaments, thioflavin S fluorescence, 15 h; filaments grown with octadecylsulfate alongside compound; Potency, µM (top dose mostly 57.1 µM); actives 2% (n = 71,000);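 note: actives lower thioflavin S fluorescence by blocking filaments or displacing dye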
Target sequence (P10636 whole entry, looked up): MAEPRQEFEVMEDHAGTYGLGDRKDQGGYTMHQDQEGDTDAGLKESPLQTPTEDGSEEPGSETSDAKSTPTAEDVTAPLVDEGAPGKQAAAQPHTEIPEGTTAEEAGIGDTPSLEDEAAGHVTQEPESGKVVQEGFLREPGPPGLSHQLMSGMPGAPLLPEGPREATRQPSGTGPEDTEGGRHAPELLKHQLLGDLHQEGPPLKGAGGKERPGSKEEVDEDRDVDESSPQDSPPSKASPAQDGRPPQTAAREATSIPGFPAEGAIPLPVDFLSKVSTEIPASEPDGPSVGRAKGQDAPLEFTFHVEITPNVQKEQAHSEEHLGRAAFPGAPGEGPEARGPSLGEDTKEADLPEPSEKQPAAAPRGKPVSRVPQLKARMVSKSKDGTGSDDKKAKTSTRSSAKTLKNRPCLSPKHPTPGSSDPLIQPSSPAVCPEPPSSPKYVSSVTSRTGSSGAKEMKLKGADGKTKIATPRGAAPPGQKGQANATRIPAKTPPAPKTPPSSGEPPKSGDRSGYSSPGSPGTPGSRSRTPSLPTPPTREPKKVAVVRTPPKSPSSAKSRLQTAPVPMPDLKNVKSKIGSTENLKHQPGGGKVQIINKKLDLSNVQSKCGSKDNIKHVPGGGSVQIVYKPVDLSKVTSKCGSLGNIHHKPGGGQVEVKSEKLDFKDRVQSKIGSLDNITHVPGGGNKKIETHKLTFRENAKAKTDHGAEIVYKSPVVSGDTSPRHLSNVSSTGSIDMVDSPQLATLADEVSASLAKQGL
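Thioflavine S fluorescence (ex 450, em 510 nm) reports filaments formed from 1 uM human tau plus 30 uM ODS over 15 h at 37 C (10 mM HEPES pH 7.4, 100 mM NaCl, 5 mM DTT); compounds displacing dye or blocking filaments lower signal.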
CRE-bla Fsk: Cell signaling CRE-BLA (Fsk stim) | CHO CRE-bla reporter (cAMP response element driving beta-lactamase), forskolin EC10, beta-lactamase ratio | Potency, µM (titrated, usually from 38.2 µM), most hits filed as activators | actives 2.5% (n = 71,000); active = well fitted activation curve with a large enough effect in the signal ratio, with a control signal flat, not every such curve was filed as active; inconclusive = small, poorly fitted or top-dose-only effect, or effect the other way, or a change in a side signal; the % refers to the signal ratio
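Modulation of forskolin signalling: compounds in titration series added with EC10 NKH 477 to CHO cells carrying a CRE-driven beta-lactamase reporter, 3 h, 37C. CCF4 FRET ratio (460/530 nm, ex 405 nm) gives %activity and AC50.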
TSHR agonist: qHTS Assay for Agonists of the Thyroid Stimulating Hormone Receptor; AID 926, 2007; HEK293-CNG-TSHR cells (CNG channel as cAMP sensor), membrane potential dye, cAMP; Thyrotropin receptor (Homo sapiens), P16473; Potency, µM (titrated, usually from 57.1 µM), most hits filed as activators; actives 0.48% (n = 73,000); active = well fitted activation curve with a large enough effect in the main read-out, with a control signal flat, not every such curve was filed as active; inconclusive = small, poorly fitted or top-dose-only effect, or a change in a side signal; inactive = no such curve, though single readings can be large or run the other way; reference of the percent scale not stated here;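 note: the control signal comes from parental cells without the receptor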
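HEK 293 cells stably expressing TSHR and a modified CNG channel, with CNG-only parental cells as counterscreen, were preloaded 60 min at room temperature with membrane potential dye containing 100 uM RO 20-1724. Compound exposure was 30 min, and depolarization was read as fluorescence at 590 nm.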
Large screens that a line does not name were inactive. Rows were chosen to be rich in hits. Some 7.6% of all compounds tested hit in one or more screens of this group. Unless noted, calls come from the whole dose curve; as a rule, active = well fitted curve in the direction sought with a large enough effect; inconclusive = small, poorly fitted or top-dose-only effect, or another doubt; inactive = no such curve, though single readings can be large; an effect the other way counts as inactive or inconclusive.

Clc1ccc(OCc2nnc(SCc3nc4ccccc4[nH]3)n2Cc2ccco2)cc1	ERK AVP block 20µM
CCN(CC)c1ccc(/C=N/n2nnnc2N)c(O)c1	CRE-bla Fsk inconclusive
CCOC(=O)c1c(C)n(C)c2ccc(OCC(O)Cn3nc(C)cc3C)cc12 (stereo not given)	CRE-bla Fsk 12.6µM
Cc1cc2c(nc1C)CCCN2C[C@H](O)CN1CCCc2nc(-c3ccc(Br)cc3)ccc21	none (no result: Tau fil binding, CRE-bla Fsk)
O=C(CCC1COc2ccccc2O1)Nc1ccccn1 (stereo not given)	CRE-bla Fsk 10µM
COc1ccc(NC(=O)N2CC3(CCN(C(=O)c4c(C)noc4C)CC3)C2)cc1	HEK293 cAMP cs 13µM, TSHR agonist inconclusive
CCOc1ccc(-c2nc(C#N)c(N3CCCCCC3)o2)cc1	ERK AVP block 20µM, CRE-bla Fsk inconclusive
COc1ccc(N2CCN(CCCNC(=O)CC3Oc4ccc(C)cc4NC3=O)CC2)cc1 (stereo not given)	Tau fil binding 25µM
COc1ccc(C2C(C(C)=O)=C(C)N=c3s/c(=C\c4ccc5c(c4)OCO5)c(=O)n32)c(OC)c1 (stereo not given)	Tau fil binding 3.98µM
N#CC1=C(N)Oc2n[nH]c(-c3ccccc3)c2C1c1cccnc1 (stereo not given)	none
O=C(O)[C@H]1O[C@H]1C(=O)O	none
N#C[C@@H](Cc1ccc(O)c(O)c1)C(=O)N1CCc2ccccc21	ERK AVP block inconclusive, CRE-bla Fsk inconclusive
O=C(CSc1nc2ccccc2[nH]1)Nc1ccc2c(c1)OCCO2	ERK AVP block 31.6µM (no result: TSHR agonist)
Cc1ccc(O)c(N=CC2=C(O)c3ccccc3C2=O)c1	ERK AVP block inconclusive, Tau fil binding 7.9µM
COCCn1c(=O)c(-c2ccc(OC)cc2)nc2cnc(Nc3ccccc3)nc21	CRE-bla Fsk 0.32µM
COCCn1c(=O)c(-c2ccc(OC)cc2)nc2cnc(OC)nc21	CRE-bla Fsk 10µM
CC(C)(C)NCC(O)c1cc(O)cc(O)c1 (stereo not given)	none (no result: HEK293 cAMP cs, Tau fil binding, CRE-bla Fsk, TSHR agonist)
CCCN1CC(CSC)C[C@H]2c3cccc4[nH]cc(c34)C[C@H]21 (stereo not given in full)	none (no result: HEK293 cAMP cs, Tau fil binding, CRE-bla Fsk, TSHR agonist)
Fc1ccc(-c2nc3nc4ccccc4nc3n2Cc2ccco2)cc1	HEK293 cAMP cs inconclusive, Tau fil binding 15.8µM, CRE-bla Fsk inconclusive, TSHR agonist inconclusive
O=C(NCc1ccco1)C(c1cccs1)N(Cc1ccccc1)C(=O)Cn1nnc2ccccc21 (stereo not given)	HEK293 cAMP cs 10µM, TSHR agonist inconclusive
Cc1nc(CSc2nc3[nH]ncc3c(=O)n2-c2ccccc2)cs1	CRE-bla Fsk inconclusive
COC(=O)[C@@]1(Cc2ccc(OC)cc2)[C@H]2c3cc(C(=O)N(C)C)n(Cc4cc(F)c(F)c(F)c4)c3C[C@H]2CN1C(=O)c1ccccc1	HEK293 cAMP cs 3.98µM, TSHR agonist inconclusive
COc1ccc(C)cc1NC(=O)CSc1nnc(COc2ccc(Cl)cc2)n1Cc1ccco1	HEK293 cAMP cs inconclusive, CRE-bla Fsk inconclusive, TSHR agonist inconclusive
CC(=O)NCCNc1ccnc(-c2ccccc2C(F)(F)F)n1	none
COC(=O)c1ccccc1NC(=O)CSc1nnc(-c2ccoc2C)n1C	HEK293 cAMP cs inconclusive, TSHR agonist inconclusive
O=C1C(O)=C(O)C(=O)C(O)=C1O	none
COCCn1c(=O)c(-c2ccc(F)cc2)nc2cncnc21	CRE-bla Fsk inconclusive
c1ccc2c(c1)Cc1cc3cc4c(cc3nc1-2)OCO4	ERK AVP block 25.1µM, CRE-bla Fsk inconclusive (no result: TSHR agonist)
Cc1cc(Nc2ccccc2)nc(-c2ccccc2O)n1	ERK AVP block 32µM
COC(=O)[C@@]1(Cc2ccccc2)[C@H]2c3cc(C(=O)N(C)C)n(Cc4nc5ccccc5[nH]4)c3C[C@H]2CN1C(=O)c1ccccc1	none
COc1ccccc1-c1cncnc1-n1ccnc1	none
O=C(NCc1ccco1)C(c1ccco1)N(CCc1ccccc1)C(=O)Cn1nnc2ccccc21 (stereo not given)	HEK293 cAMP cs 15.8µM, TSHR agonist inconclusive
O=C(Nc1cccc(-c2nnc(-c3ccccc3)o2)c1)c1ccco1	HEK293 cAMP cs inconclusive, TSHR agonist inconclusive
CO[C@@H]1COC(=O)[C@H](C)NC(=O)C/C=C\[C@@H](C)[C@H](OC)COC(=O)[C@H](C)NC(=O)C/C=C\[C@H]1C	none (no result: Tau fil binding, CRE-bla Fsk)
CCOC(=O)c1[nH]c(C)c(C(=O)NC2CCCC2)c1C	HEK293 cAMP cs 25µM, TSHR agonist inconclusive
COC(=O)[C@@]1(Cc2ccc(F)cc2)[C@H]2c3cc(C(=O)N(C)C)n(Cc4cc(F)c(F)c(F)c4)c3C[C@H]2CN1C(=O)c1ccccc1	none
CCCCn1c(NC(=O)c2ccc(F)cc2)c(C#N)c2nc3ccccc3nc21	CRE-bla Fsk inconclusive
CCCCCCN(CCCCCC)C(=O)Cc1c(-c2ccc(Cl)cc2)[nH]c2ccc(Cl)cc12	none
O=C(C1CCN(S(=O)(=O)c2ccc3ccccc3c2)CC1)N1CCN(c2ncccn2)CC1	HEK293 cAMP cs 25µM, ERK AVP block 25µM, CRE-bla Fsk inconclusive, TSHR agonist inconclusive
CN(C)c1ccc(NC(=O)Cn2cc3c(n2)CCCC3)cc1	HEK293 cAMP cs inconclusive, ERK AVP block inconclusive, Tau fil binding 12.6µM, TSHR agonist inconclusive
CN(C)CCCNC(=O)c1ccc(-c2ccccc2)cc1	none
Cc1ccc(-c2[nH]nc3c2C(c2cccnc2)C(C#N)=C(N)O3)cc1 (stereo not given)	ERK AVP block 13µM, CRE-bla Fsk inconclusive
O=C(CSc1nnc(-c2ccncc2)n1Cc1ccco1)c1ccc(Cl)cc1	HEK293 cAMP cs inconclusive, TSHR agonist inconclusive
CCN(CC)CCCC(C)n1c(-c2ccccc2)nc2c(N3CCOCC3)nc(C)nc21 (stereo not given)	HEK293 cAMP cs inconclusive, TSHR agonist inconclusive
Cc1nn(-c2ccc(S(=O)(=O)O)cc2)c(O)c1N=Nc1ccc(-c2ccc(N=Nc3ccc4c(S(=O)(=O)O)cc(S(=O)(=O)O)c(N)c4c3O)c(O)c2)cc1O.[Cu].[Cu]	none
O=C(CSc1nc2ccccc2nc1SCC(=O)N1CCOCC1)N1CCOCC1	ERK AVP block inconclusive
CCCCn1c(NC(=O)c2ccccc2)c(C#N)c2nc3ccccc3nc21	ERK AVP block inconclusive, Tau fil binding inconclusive, CRE-bla Fsk 10µM
COc1ccc(NC2c3ccccc3C(=O)N2Cc2ccco2)cc1OC (stereo not given)	none
CCOC(=O)c1c(C)n(C)c2ccc(OCC(O)CN3C(=O)c4ccccc4S3(=O)=O)cc12 (stereo not given)	ERK AVP block inconclusive, CRE-bla Fsk 2µM
COc1ccc2c(c1)[C@]1(C)CCC[C@](C)(CO)[C@@H]1CC2	none (no result: ERK AVP block, TSHR agonist)
